PubChem BioAssay AID393 (SGCOxCompounds, 2006)
Activity calls are given as the source filed them. The rule behind the calls is not given here.

Biological target: Serine/threonine-protein kinase pim-1 (Homo sapiens) (UniProt P11309)
Experiment: PIM1 kinase ligand binding by thermal shift, biophysical, human, melting temperature shift (AID 393)
Conditions: Thermal shift assay, stronger effect = higher value; at 10 µM, protein 2 µM, buffer 10 mM PIPES, pH 6.5, NaCl 150 mM unless noted

Sequence of Serine/threonine-protein kinase pim-1 (Homo sapiens) (P11309 whole entry, looked up): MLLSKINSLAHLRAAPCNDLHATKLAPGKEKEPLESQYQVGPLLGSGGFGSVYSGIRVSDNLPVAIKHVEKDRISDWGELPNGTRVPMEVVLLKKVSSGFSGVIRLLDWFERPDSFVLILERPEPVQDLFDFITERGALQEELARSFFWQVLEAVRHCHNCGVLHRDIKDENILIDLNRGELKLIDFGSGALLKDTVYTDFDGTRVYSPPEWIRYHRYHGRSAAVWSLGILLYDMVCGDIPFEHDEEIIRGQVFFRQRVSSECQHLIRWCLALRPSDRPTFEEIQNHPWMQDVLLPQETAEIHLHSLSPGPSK

Tm shift, active:
CC(C)(C)c1nc2c3cc[nH]c(=O)c3c3cc(F)ccc3c2[nH]1 4.9 Celsius [at 10 µM, protein 2 µM, buffer 10 mM Na Citrate, pH 6.5, NaCl 150 mM], Fc1ccc(-c2cnc3ccc(NC4CCOCC4)nn23)cc1 7.86 Celsius, c1ccc(-c2cnc3ccc(NCc4ccco4)nn23)cc1 3.07 Celsius [at 5 µM, protein 1 µM, buffer 10 mM HEPES], CC(C)[C@@H](CO)Nc1ccc2ncc(-c3cccc(OC(F)(F)F)c3)n2n1 8.65 Celsius, O=C1Cc2c([nH]c3ccc(Br)cc23)-c2ccccc2N1 3.9 Celsius [at 10 µM, protein 2 µM, buffer 10 mM Na Citrate, pH 6.5, NaCl 150 mM], O=C(O)c1cccc(-c2cnc3ccc(NCC4CC4)nn23)c1 3.62 Celsius, Nc1cccc(-c2cnn3ccc(Nc4cccc(Cl)c4)nc23)c1 6.21 Celsius, FC(F)(F)Oc1cccc(-c2cnc3ccc(NCC4CC4)nn23)c1 7.73 Celsius, Nc1ccc(-c2cnn3ccc(Nc4cccc(Cl)c4)nc23)cc1 6.84 Celsius, CCN1/C(=C/C(C)=O)Sc2ccc(OC)cc21 6.4 Celsius [at 10 µM, protein 2 µM, buffer 10 mM Na Citrate, pH 6.5, NaCl 150 mM], Oc1cc(O)cc(/C=C/c2ccc(O)c(O)c2)c1 3.2 Celsius [at 10 µM, protein 2 µM, buffer 10 mM Na Citrate, pH 6.5, NaCl 150 mM], Clc1cccc(Nc2ccn3ncc(-c4cccnc4)c3n2)c1 3.08 Celsius [at 10 µM, protein 2 µM, buffer 25 mM HEPES, pH 7.5, NaCl 250 mM], O=c1[nH]cnc2c1oc1ccc(Cl)cc12 3.41 Celsius, Fc1cccc(-c2cnc3ccc(NC4CCOCC4)nn23)c1 6.94 Celsius, NCCNc1ncc(C(N)=O)c(Nc2cccc(C(F)(F)F)c2)n1 5.5 Celsius [at 10 µM, protein 2 µM, buffer 10 mM Na Citrate, pH 6.5, NaCl 150 mM], CCC(CO)Nc1ccc2ncc(-c3cccc(CO)c3)n2n1 (stereo not drawn) 3.17 Celsius, CC(=O)Nc1cccc(-c2cnc3ccc(NC4CCOCC4)nn23)c1 3.48 Celsius, CC(C)[C@@H](CO)Nc1ccc2ncc(-c3cccc(Cl)c3)n2n1 6.86 Celsius, O=C(c1ccc(Nc2nccc(-c3cc4ccccc4s3)n2)cc1)N1CCC(N2CCCC2)CC1 3.7 Celsius [at 10 µM, protein 2 µM, buffer 10 mM Na Citrate, pH 6.5, NaCl 150 mM], CC(C)[C@@H](CO)Nc1ccc2ncc(-c3ccc(C#N)cc3)n2n1 4.53 Celsius, Clc1ccc(-c2cnc3ccc(NC4CCOCC4)nn23)cc1 7.28 Celsius, O=c1c(O)c(-c2ccc(O)c(O)c2)oc2cc(O)cc(O)c12 9.8 Celsius [at 10 µM, protein 2 µM, buffer 10 mM Na Citrate, pH 6.5, NaCl 150 mM], CCC(CO)Nc1ccc2ncc(-c3ccc(F)c(Cl)c3)n2n1 (stereo not drawn) 9.05 Celsius, CC(C)[C@@H](CO)Nc1ccc2ncc(-c3cccc(O)c3)n2n1 3.61 Celsius, CNC(=O)c1cc(Oc2ccc(NC(=O)Nc3ccc(C)c(C(F)(F)F)c3)cc2)ccn1 3.1 Celsius [at 10 µM, protein 2 µM, buffer 10 mM Na Citrate, pH 6.5, NaCl 150 mM], CCCCc1c(-c2ccc(O)cc2)[nH]c2nccnc12 4 Celsius [at 10 µM, protein 2 µM, buffer 10 mM Na Citrate, pH 6.5, NaCl 150 mM], CC(C)[C@@H](CO)Nc1ccc2ncc(-c3cccc(C(F)(F)F)c3)n2n1 8.83 Celsius, O=C1NC(=O)C(c2cn(CCCn3ccnc3)c3ccccc23)=C1Nc1ccccc1 3.1 Celsius [at 10 µM, protein 2 µM, buffer 10 mM Na Citrate, pH 6.5, NaCl 150 mM]
